# Test results taken from PubChem BioAssay (NCATS).
# Records with an inconclusive call do not appear. Values without a mark were called inactive. Calls of active or inactive are those of the source. Calls follow the shape of the dose curve; as a rule, active = well fitted inhibition curve with a large enough effect; inconclusive = small, poorly fitted or top-dose-only effect; inactive = no such curve, though single readings can be large or run the other way.
# Target: Furin (Homo sapiens) (UniProt P09958)
# Sequence (P09958 whole entry, looked up): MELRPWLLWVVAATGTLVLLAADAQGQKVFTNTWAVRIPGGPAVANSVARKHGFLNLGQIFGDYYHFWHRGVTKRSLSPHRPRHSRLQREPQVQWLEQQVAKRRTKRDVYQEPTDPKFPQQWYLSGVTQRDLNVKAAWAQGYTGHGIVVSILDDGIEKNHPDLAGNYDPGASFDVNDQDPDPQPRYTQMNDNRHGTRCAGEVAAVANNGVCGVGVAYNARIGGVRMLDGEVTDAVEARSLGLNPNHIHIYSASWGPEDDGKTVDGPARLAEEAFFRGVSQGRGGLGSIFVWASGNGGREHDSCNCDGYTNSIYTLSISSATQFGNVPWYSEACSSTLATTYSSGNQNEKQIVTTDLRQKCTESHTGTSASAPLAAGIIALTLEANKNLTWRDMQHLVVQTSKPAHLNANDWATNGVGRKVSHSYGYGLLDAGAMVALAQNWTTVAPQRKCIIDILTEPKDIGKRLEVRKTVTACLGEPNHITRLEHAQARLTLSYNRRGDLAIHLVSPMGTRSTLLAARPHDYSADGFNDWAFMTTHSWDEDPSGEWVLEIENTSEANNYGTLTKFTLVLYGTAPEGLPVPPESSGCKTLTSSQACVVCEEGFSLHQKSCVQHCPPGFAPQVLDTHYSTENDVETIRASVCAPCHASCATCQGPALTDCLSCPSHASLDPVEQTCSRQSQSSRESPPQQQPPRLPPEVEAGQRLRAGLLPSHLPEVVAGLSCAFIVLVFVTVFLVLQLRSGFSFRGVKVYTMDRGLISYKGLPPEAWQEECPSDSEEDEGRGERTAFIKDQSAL
# Assay: Furin counterscreen qHTS for Zika virus inhibitors (AID 1347149); also: nearly all actives have a fitted effect of over 70% in size;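 as to activity change, negative = inhibition: fluorescence gain from furin cutting a BOC-RVRR-AMC peptide substrate over 15 min; top concentration of the series differs between compounds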
# Conditions: furin enzymatic counterscreen, fluorogenic substrate; series mostly up to 57.5 µM; activity change, negative = inhibition: at the top concentration
# Excerpt: Avindra Nath, Ph.D., National Institute of Neurological Disorders and Stroke (NINDS), Bethesda, MD
# Radhakrishnan Padmanabhan, Ph.D., Georgetown University (GU), Washington D.C.
# Zika Virus causes congenital defects, including microcephaly and is associated with Guillain-Barre syndrome, eningoencephalitis and myelitis in infected adult. […] Using a target-based approach, we hope to establish a screening paradigm to uncover novel, cell-active NS2B-NS3 protease (Zika Virus) specific inhibitors from NCATS' collection of small molecules using qHTS.
# Four assay panel was created to identify potential Zika Virus inhibitors. Namely, (1) GU unlinked NS2B-NS3 AMC tagged protease qHTS, (2) GU unlinked NS2B-NS3 Rhodamine tagged protease qHTS, (3) NINDS linked NS2B-NS3 AMC tagged protease qHTS, (4) NINDS linked NS2B-NS3 Rhodamine tagged protease qHTS. Active compounds were re-acquired and re-screened to confirm inhibition. Inhibitors were further screened against various confirmatory and counterscreens in dose response format.
# Early Translation Branch (ETB)
# National Center for Advancing Translational Sciences (NCATS), Rockville, MD
# National Institute of Health (NIH), Bethesda, Maryland
# 1536-well Furin BOC-RVRR-AMC Protocol:
# Human recombinant Furin Serine Protease was purchased from Peprotech (catalog #450-47; full length; Rocky Hill, NJ). Briefly, 3 microL of enzyme (final concentrations of 5 nM), in assay buffer (100 mM HEPES pH 7.0, 1 mM CaCl2 with 0.01% Triton X-100) were dispensed into a 1,536-well solid-bottom black plate (Greiner Bio One, Monroe, NC). Twenty-three nL of compounds (final concentration range 7.28 nM to 114 microM) or control Furin Inhibitor I (Dec-RVKR-CMK; final concentration range 0.248 nM to 8.12 microM) were transferred via Wako Pin-tool (Wako Automation, Richmond, VA). Samples were incubated (RT, protected from light) for 15 minutes followed by a 1 microL substrate addition of BOC-RVRR-AMC (final concentration of 2 microM; Km = ~15 muM90). Plates were then read immediately on a ViewLux High-throughput CCD imager (PerkinElmer, Waltham, MA) equipped with standard UV fluorescence optics (340(30) nm excitation, 450(20) nm emission), then incubated (37C, protected from light) for 15 or 30 minutes (~9% conversion). The change in fluorescence intensity over the 15-minute reaction period was normalized against no-inhibitor and no-enzyme controls and the resulting percent inhibition data were fitted to a 4-parameter Hill equation. Furin Inhibitor I was used as intraplate control.
# Potency is read from the fitted curve at half-maximal effect.
Structure (SMILES),Potency,"activity change, negative = inhibition [%]"
CN1CCN(c2cc3c(nn2)Oc2ccccc2N3C)CC1,11.8 µM (active),–
COC(=O)C1=C(C)NC(C)=C(C(=O)OC)C1c1cccc(NC(=O)NCCCN2CCC(c3cccc(OC)c3)CC2)c1,30.3 µM (active),–
C=C[C@@H]1CN2CC[C@@H]1C[C@H]2[C@H](O)c1ccnc2ccc(OC)cc12,24.1 µM (active),–
COc1ccc(/C=C/c2nc(NCCCN(C)C)c3ccccc3n2)cc1,24.1 µM (active),–
NC(=O)C(=O)O,–,-2.78
O=C(NOCC1CC1)c1cc(Br)c(F)c(F)c1Nc1ccc(I)cc1Cl,–,28.3
Cc1ccccc1CNc1ncnc2c1ncn2C1OC(CO)C(O)C1O (stereo unspecified),–,2.45
COc1ccc(Br)cc1S(=O)(=O)NC(=O)/C=C/c1ccccc1Cc1ccc2ccccc2c1,27 µM (active),–
Oc1cc2c(cc1O)CN(C(=S)NCCc1ccc(Cl)cc1)CCC2,–,2.48
O=C(c1cc(O)c(O)c([N+](=O)[O-])c1)c1ccccc1F,–,-10.1
CC[C@@H](C)[C@H]1O[C@]2(CC[C@H]1C)C[C@@H]1C[C@@H](CC=C(C)[C@@H](O[C@H]3C[C@H](OC)[C@@H](O[C@H]4C[C@H](OC)[C@@H](O)[C@H](C)O4)[C@H](C)O3)[C@@H](C)C=CC=C3CO[C@@H]4[C@H](O)C(C)=C[C@@H](C(=O)O1)[C@]34O)O2,–,-1.64
